According to the supplement of paper PMC3842684:

The compounds below were run on P. falciparum NF54-pfs16-GFP early (I-III) stage gametocytes (assay: relative % inhibition of viable gametocyte number; higher = more gametocytocidal). Conditions: 0.5 µM; stage: early (I-III) gametocyte; incubation 72 h.
In short: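 Relative inhibition was normalised to in-plate vehicle and positive-control wells, with viable gametocytes defined on confocal images as elongated GFP objects whose MitoTracker Red signal exceeded a cut-off. NF54 pfs16-GFP gametocytes, magnet-isolated at early (I/IIa, day 2) or late (day 8) stage, were plated at 10% parasitaemia, 0.1% haematocrit with compound at 5 or 0.5 µM. Plates were incubated 72 h at 37°C, 5% CO2, 5% O2, then stained overnight.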

| SMILES | relative % inhibition [%] |
| --- | --- |
| O=C(NCCCN1CCC(N2CCCCC2)CC1)C1=Cc2cc(Br)ccc2OC1 | 42.8 |
| COc1ccc(-c2cn3c(C(=O)Nc4ccccc4Cl)c(-c4ccccc4)c4c3n2CCCC4)cc1 | 10.5 |
| COc1ccc2c(=O)cc(C(Cl)(Cl)Cl)oc2c1 | 68.6 |
| COc1ccc2nc(N)nc(C)c2c1 | 15.7 |
| CN(C)c1ccc(N=Cc2ccc(N3CCOCC3)cc2)cc1 | 2.5 |
| CCOc1ccc(-c2nonc2NC(=O)c2cccc(C)c2)cc1OCC | 31.4 |
| Cc1cc(C)c2nc(N3CCC(C(=O)NCCCN4CCC(N5CCCCC5)CC4)CC3)sc2c1 | 8.57 |
| COc1ccc(C(=O)Nc2ccc(Cl)cc2C(=O)Nc2ccncc2)cc1 | -7.22 |
| Cc1ccccc1OCCSc1nc2ccc(NC(=O)c3ccccc3)cc2s1 | 24.2 |
| CC1CC2=C(CC1CNCCCN(C)C)C(C)(C)CCC2 (centres undefined) | 33.8 |
| Fc1ccc2[nH]c3c(NCCCN4CCOCC4)ncnc3c2c1 | 18.8 |
| O=C(Cc1ccccc1)NC(c1ccc(Cl)cc1)c1c(O)ccc2ccccc12 (centres undefined) | 14.2 |
| CCCCCC(=O)N1c2ccccc2N=C2CC(c3ccc(OC)c(OC)c3)CC(O)=C2C1c1ccc(C(F)(F)F)cc1 (centres undefined) | 50.6 |
| COc1cc(SC)ccc1C(=O)N1CCCC(C)C1 (centres undefined) | -24.7 |
| FC(F)(F)c1cccc(Nc2nc3ccccc3nc2Nc2cccc(C(F)(F)F)c2)c1 | 96.8 |
| COc1cc2c3cc1Oc1c(OC)c(OC)cc4c1C(Cc1ccc(O)c(c1)Oc1ccc(cc1)CC3N(C)CC2)N(C)CC4 (centres undefined) | 1.03 |
| CC(C)(C)c1ccc2c(c1)CN(Cc1ccc(Cl)cc1)CO2 | 9.71 |
| CSC1=NC(=Nc2c(C)cccc2C)C2(CCC(C(C)(C)C)CC2)N1c1ccc(Cl)cc1 (centres undefined) | 24.7 |
| CCOc1cc2c(cc1OCC)C(c1cc(OC)c(O)cc1Cl)NCC2 (centres undefined) | 22.5 |
| Cc1ccc2cc3c(N)c4c(C)ccc(C)c4nc3nc2c1 | 4.09 |

| SMILES | relative % inhibition [%] |
| --- | --- |
| O=C(NC1CCN(Cc2ccccc2)CC1)c1cc(-c2ccncc2)nc2ccc(Cl)cc12 | 17.7 |
| CC(C)CNC(=O)c1c(N)n(CCc2ccccc2F)c2nc3ccccc3nc12 | -1.27 |
| COc1ccc2sc(N(Cc3cccnc3)C(=O)c3ccc(C#N)cc3)nc2c1 | 9.23 |
| CSc1ccccc1C(=O)Nc1nc(-c2ccccn2)cs1 | 27.3 |
| CCOC(=O)C1=C(c2ccccc2)N=c2sc(=Cc3cc(C)n(-c4ccc(F)cc4)c3C)c(=O)n2C1c1cccc(OC)c1OC (centres undefined) | 14.6 |
| Cc1cc(Nc2ccc(OCc3ccccc3)cc2)nc2cc(O)ccc12 | 12.6 |
| CCOC(=O)C1(Cc2ccccc2)CCN(Cc2cccc(OC)c2O)CC1 | 14.7 |
| OC1CCCCC1C1(NC(=S)Nc2ccccc2)CCCCC1 (centres undefined) | 2.55 |
| CCN(CC)S(=O)(=O)c1ccc(-c2csc(Nc3ccc(C)c(C)c3)n2)cc1 | 28 |
| Cc1ccnc(NC(c2cccc(OCc3ccccc3)c2)c2ccc3cccnc3c2O)c1 (centres undefined) | 14.9 |
| CCOc1cc(Cl)c(C(C)NC(=O)c2cccc(OC)c2)cc1OCC (centres undefined) | 24.8 |
| COc1ccc(-c2nc3cc(Cc4ccc5[nH]c(-c6ccc(OC)cc6)nc5c4)ccc3[nH]2)cc1 | 48.1 |
| COC(=O)c1ccc(Cl)c2c1C1C=CCC1C(c1cccc3ccccc13)N2 (centres undefined) | -9.28 |
| Oc1c(CN2CCN(c3ccccc3F)CC2)cc(Br)c2cccnc12 | 15.7 |
| COc1ccc(-c2nc(NC(=O)CS(=O)(=O)c3ccc(F)cc3)sc2C)cc1 | 12.7 |
| CCCCCCOC(=O)C1=C(C)NC(=O)NC1c1ccccc1F (centres undefined) | 9.08 |
| CCOC(=O)C1=CN(C)C=C(C(=O)OCC)C1c1cc(Br)c(OCC)c(OC)c1 | 38.1 |
| COc1ccc(C2NCCc3c2[nH]c2ccccc32)cc1CN1CCN(c2ccc(F)cc2)CC1 (centres undefined) | 18.2 |
| OC(CNC1CCCCC1)Cn1c2ccccc2c2ccccc21 (centres undefined) | 14.8 |
